Experimental data as given in PubChem BioAssay AID1159580 (chemical genetic matrix, 2015).
The campaign covered roughly 5,500 compounds. About 2,000 (36%) were called active. Not shown: some 18% with an inconclusive outcome. Cut-off read from the data, not from the text of the source: active = normalized growth mostly below about 0.91 (no sharp cut-off); inconclusive = no clear call, values can overlap the other calls; inactive = mostly above about 0.92. This is one part of the list.

Test: chemical genetic growth profiling, strain panel (AID 1159580);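 note: tested at 20 µM; growth read once vehicle control cultures reached saturation at 30 °C; 1 = growth at the plate median or of vehicle wells; lower values mean less growth of the strain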
Details: growth OD

Measured: normalized growth

Oc1ccc(Cl)cc1
inactive: S. cerevisiae deletion strains, locus YJR075W, strain HOC1, active compounds read low 0.993 | S. cerevisiae deletion strains, locus YKL009W, strain mrt4, active compounds read low 0.972 | S. cerevisiae deletion strains, locus YKL068W, active compounds read low 0.985 | S. cerevisiae deletion strains, locus YKL085W, strain MDH1 (second series), active compounds read low 0.978 | S. cerevisiae deletion strains, locus YKL085W, strain MDH1, active compounds read low 0.978 | S. cerevisiae deletion strains, locus YKL160W, strain elf1, active compounds read low 1.03 | S. cerevisiae deletion strains, locus YKL190W, strain CNB1, active compounds read low 0.993 | S. cerevisiae deletion strains, locus YKR001C, strain vps1, active compounds read low 0.996 | S. cerevisiae deletion strains, locus YKR026C, strain gcn3, active compounds read low 1.02 | S. cerevisiae deletion strains, locus YKR091W, strain srl3, active compounds read low 1.01 | S. cerevisiae deletion strains, locus YLL001W, strain dnm1, active compounds read low 1.02 | S. cerevisiae deletion strains, locus YLL026W, active compounds read low 1.02 | S. cerevisiae deletion strains, locus YLL041C, strain sdh2, active compounds read low 1.01 | S. cerevisiae deletion strains, locus YLR027C, strain aat2, active compounds read low 0.999 | S. cerevisiae deletion strains, locus YLR039C, strain RIC1, active compounds read low 0.983 | S. cerevisiae deletion strains, locus YLR058C, strain SHM2, active compounds read low 0.989 | S. cerevisiae deletion strains, locus YLR102C, strain apc9, active compounds read low 0.976 | S. cerevisiae deletion strains, locus YLR113W, strain HOG1, active compounds read low 1 | S. cerevisiae deletion strains, locus YLR221C, strain rsa3, active compounds read low 1.01 | S. cerevisiae deletion strains, locus YLR258W, strain gsy2, active compounds read low 1 | S. cerevisiae deletion strains, locus YLR262C, strain YPT6 (second series), active compounds read low 1.02 | S. cerevisiae deletion strains, locus YLR262C, strain YPT6, active compounds read low 0.986 | S. cerevisiae deletion strains, locus YLR268W, strain sec22, active compounds read low 0.93 | S. cerevisiae deletion strains, locus YLR320W, strain mms22, active compounds read low 1.03 | S. cerevisiae deletion strains, locus YLR330W, strain CHS5, active compounds read low 0.99 | S. cerevisiae deletion strains, locus YLR342W, strain FKS1 (second series), active compounds read low 0.995 | S. cerevisiae deletion strains, locus YLR342W, strain FKS1, active compounds read low 1.01 | S. cerevisiae deletion strains, locus YLR357W, strain rsc2, active compounds read low 1.04 | S. cerevisiae deletion strains, locus YLR370C, strain arc18, active compounds read low 1.01 | S. cerevisiae deletion strains, locus YLR371W, strain rom2, active compounds read low 0.962 | S. cerevisiae deletion strains, locus YLR384C, strain iki3, active compounds read low 1.01 | S. cerevisiae deletion strains, locus YLR418C, strain cdc73, active compounds read low 0.986 | S. cerevisiae deletion strains, locus YML016C, strain PPZ1, active compounds read low 0.99 | S. cerevisiae deletion strains, locus YML032C, strain rad52, active compounds read low 0.963 | S. cerevisiae deletion strains, locus YML120C, strain ndi1, active compounds read low 1.01 | S. cerevisiae deletion strains, locus YML124C, strain tub3, active compounds read low 0.975 | S. cerevisiae deletion strains, locus YMR058W, strain fet3, active compounds read low 1.01 | S. cerevisiae deletion strains, locus YMR078C, strain ctf18, active compounds read low 0.968 | S. cerevisiae deletion strains, locus YMR125W, strain sto1, active compounds read low 1.01 | S. cerevisiae deletion strains, locus YMR129W, active compounds read low 1.01 | S. cerevisiae deletion strains, locus YMR205C, strain PFK2, active compounds read low 1.03 | S. cerevisiae deletion strains, locus YMR223W, strain ubp8, active compounds read low 1 | S. cerevisiae deletion strains, locus YMR231W, strain pep5, active compounds read low 1.01 | S. cerevisiae deletion strains, locus YMR307W, strain GAS1, active compounds read low 1 | S. cerevisiae deletion strains, locus YNL067W, strain RPL9B, active compounds read low 0.996 | S. cerevisiae deletion strains, locus YNL071W, strain lat1, active compounds read low 1.01 | S. cerevisiae deletion strains, locus YNL128W, strain TEP1, active compounds read low 0.978 | S. cerevisiae deletion strains, locus YNL153C, strain GIM3, active compounds read low 1 | S. cerevisiae deletion strains, locus YNL183C, strain NPR1, active compounds read low 0.941 | S. cerevisiae deletion strains, locus YNL209W, strain ssb2, active compounds read low 1 | S. cerevisiae deletion strains, locus YNL233W, strain BNI4, active compounds read low 0.988 | S. cerevisiae deletion strains, locus YNL248C, strain rpa49, active compounds read low 1 | S. cerevisiae deletion strains, locus YNL250W, strain rad50, active compounds read low 0.97 | S. cerevisiae deletion strains, locus YNL271C, strain bni1, active compounds read low 0.975 | S. cerevisiae deletion strains, locus YNL298W, strain CLA4, active compounds read low 0.971 | S. cerevisiae deletion strains, locus YNL307C, strain MCK1, active compounds read low 0.968 | S. cerevisiae deletion strains, locus YNL322C, strain KRE1 (second series), active compounds read low 1.02 | S. cerevisiae deletion strains, locus YNL322C, strain KRE1, active compounds read low 0.992 | S. cerevisiae deletion strains, locus YNR049C, strain mso1, active compounds read low 1.01 | S. cerevisiae deletion strains, locus YNR052C, strain pop2, active compounds read low 0.973 | S. cerevisiae deletion strains, locus YOL006C, strain TOP1, active compounds read low 1.03 | S. cerevisiae deletion strains, locus YOL012C, strain htz1 0.904 | S. cerevisiae deletion strains, locus YOL147C, strain pex11, active compounds read low 0.986 | S. cerevisiae deletion strains, locus YOR001W, strain rrp6, active compounds read low 0.972 | S. cerevisiae deletion strains, locus YOR061W, strain CKA2, active compounds read low 0.98 | S. cerevisiae deletion strains, locus YOR069W, strain VPS5, active compounds read low 0.989 | S. cerevisiae deletion strains, locus YOR070C, strain gyp1, active compounds read low 1 | S. cerevisiae deletion strains, locus YOR080W, strain dia2, active compounds read low 1.01 | S. cerevisiae deletion strains, locus YOR083W, strain WHI5, active compounds read low 1.02 | S. cerevisiae deletion strains, locus YOR106W, strain vam3, active compounds read low 1.02 | S. cerevisiae deletion strains, locus YOR136W, strain idh2, active compounds read low 0.98 | S. cerevisiae deletion strains, locus YOR144C, strain elg1, active compounds read low 0.978 | S. cerevisiae deletion strains, locus YOR184W, strain ser1, active compounds read low 0.961 | S. cerevisiae deletion strains, locus YOR231W, strain MKK1, active compounds read low 0.979 | S. cerevisiae deletion strains, locus YOR265W, strain rbl2, active compounds read low 1.02 | S. cerevisiae deletion strains, locus YOR270C, strain vph1, active compounds read low 1.02 | S. cerevisiae deletion strains, locus YOR290C, strain snf2, active compounds read low 0.999 | S. cerevisiae deletion strains, locus YOR316C, strain cot1, active compounds read low 0.974 | S. cerevisiae deletion strains, locus YPL051W, strain arl3, active compounds read low 1.01 | S. cerevisiae deletion strains, locus YPL078C, strain atp4, active compounds read low 1.01 | S. cerevisiae deletion strains, locus YPL106C, strain sse1, active compounds read low 1.04 | S. cerevisiae deletion strains, locus YPL240C, strain hsp82, active compounds read low 1.01 | S. cerevisiae deletion strains, locus YPL241C, strain CIN2, active compounds read low 0.997 | S. cerevisiae deletion strains, locus YPL256C, strain CLN2, active compounds read low 0.978 | S. cerevisiae deletion strains, locus YPR119W, strain clb2, active compounds read low 0.98 | S. cerevisiae deletion strains, locus YPR141C, strain kar3, active compounds read low 0.976 | S. cerevisiae deletion strains, locus YPR163C, strain tif3, active compounds read low 0.983 | S. cerevisiae deletion strains, locus YPR167C, strain met16, active compounds read low 0.974 | S. cerevisiae deletion strains, strain wtn01, active compounds read low 0.971 | S. cerevisiae strains, strain wild type, active compounds read low 0.995
